A short description of assay [1]: compounds binding Alexa647 anti-His antibody – biochemical, small-molecule microarray, 635 nm fluorescence, artefact control for SMM control protein annotation, primary screen (AID 1128).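 Also: score merges feature fluorescence with signal-to-noise for each printed compound spot.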 As to conditions: higher = more signal.
Assay [2] relates to Human papillomavirus type 1a E7 protein (residues 1-88). As to the kind of experiment: HPV1a E7 small-molecule binders, primary screen, biochemical, small-molecule microarray, residues 1-88, 635 nm (AID 1129). As to conditions: small-molecule microarray binding, fluorescence 635 nm; higher = more signal.
Assay [3] addresses Focal adhesion kinase 1 (Homo sapiens) (UniProt Q05397). As to the kind of experiment: PTK2 protein binding on printed compound slides – biochemical, small-molecule microarray, 635/667 nm fluorescence, BSA, DTT, primary screen (AID 1130).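 Also: composite of spot emission at 667 nm and signal to noise over triplicate slides.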 The following applies: 635 nm fluorescence, higher = more signal.
The subject of assay [4] is Fibrinogen (Alexa647-labelled). Description: Alexa647-fibrinogen binding to printed small molecules – biochemical, small-molecule microarray, 635/667 nm fluorescence, artefact control for SMM control-protein annotation, profiling panel (AID 1131).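 Also: z-score merges 667 nm fluorescence with per-spot signal-to-noise over triplicate slides.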 As to conditions: fibrinogen-A647 binding fluorescence, higher = more signal.
Assay [5] deals with Follistatin (Homo sapiens) (UniProt P19883). As to the kind of experiment: FST protein binding to printed compounds – biochemical, small-molecule microarray, 635/667 nm fluorescence, primary screen (AID 1132). The following applies: 635 nm fluorescence, higher = more signal.
In assay [6] the target is Fibroblast growth factor 2 (Homo sapiens) (UniProt P09038). Description: basic fibroblast growth factor binding to printed compounds – biochemical, small-molecule microarray, 635/667 nm fluorescence, primary screen (AID 1133). As to conditions: FGF2, fluorescence 635/667, higher = more signal.
A short description of assay [7]: JC-1 mitochondrial potential readout, lung cancer cells – cell-based, A549, JC-1 fluorescence, basal, 24 h, 100 nL, profiling panel (AID 1138).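 Also: A549 lung adenocarcinoma cells under basal conditions with no added stimulus; test concentration not given here.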 As to conditions: higher = more signal.
The test system of another assay is Lefty1. Description: Lefty1 protein binding to printed compounds – biochemical, small-molecule microarray, 635/667 nm fluorescence, primary screen (AID 1139). The following applies: fluorescence 635/667, higher = more signal.
Assay [8] deals with wheat germ agglutinin (Triticum aestivum), Alexa647-labelled. Description: Alexa647-WGA lectin binding to printed small molecules – biochemical, small-molecule microarray, 635/667 nm fluorescence, artefact control for SMM control-protein annotation, profiling panel (AID 1140).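 Also: score merges 667 nm feature emission with signal to noise over triplicate slides.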 As to conditions: WGA-A647 binding, 635 nm fluorescence, higher = more signal.
The target of assay [9] is Luciferin 4-monooxygenase (Photinus pyralis) (UniProt P08659). Description: inhibition of purified Photinus pyralis luciferase – biochemical, luminescence, purified enzyme, 2006 set, primary screen (AID 1141).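 Also: cell-free assay with purified firefly luciferase at 100 ng per well in PBS; test concentration not given here.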 The following applies: purified firefly luciferase, SteadyGlo luminescence, 30 min; higher = more signal, called active from +8 up or from −8 down.
In assay [10] the test system is Wnt5a (protein binding on small-molecule microarray). Description: small molecules binding Wnt5a protein – biophysical, small-molecule microarray, 635/667 nm fluorescence, primary screen (AID 1142).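 Also: fluorescence read at 667 nm with signal to noise per printed feature.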 The following applies: 635 nm fluorescence, higher = more signal.
Assay [11] can be described thus: ATP-based viability of Huh7 replicon cells – cell-based, CellTiter-Glo luminescence, basal, 48 h, cytotoxicity control for HCV replication inhibitor project, primary screen (AID 1143).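 Also: Huh7 hepatoma cells carrying a hepatitis C replication reporter with no stimulus; test concentration not given here.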 The following applies: higher = more signal, called active from +8 up or from −8 down. Background: In antiviral work, replicon cells carry a viral genome segment that copies itself.
Assay [12] in a line: Pseudomonas biofilm growth suppression – PAO1 strain, BacTiter-Glo luminescence, LB-PBS, primary screen (AID 1144). As to conditions: P. aeruginosa PAO1 biofilm, 12 h, higher = more signal.
Assay [13] can be described thus: basal CRE-LacZ reporter activity in PC12 – cell-based, unstimulated, primary screen (AID 1145). The following applies: no forskolin, luminescence, 4.5 h, higher = more signal, called active from +8 up or from −8 down.
Assay [14] can be described thus: forskolin-driven CRE-LacZ activity in PC12 – cell-based, CRE-LacZ reporter, forskolin-stimulated, primary screen (AID 1146).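 Also: PC12 cells with 6xCRE LacZ reporter stimulated by forskolin 10 µM; beta-galactosidase reporter signal reflecting CREB driven transcription.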 The following applies: luminescence, 4.5 h, higher = more signal, called active from +8 up or from −8 down.
For assay [15], the target named is Streptavidin (Streptomyces avidinii) (UniProt P22629). As to the kind of experiment: compounds binding control protein streptavidin – biophysical, small-molecule microarray, 635/667 nm fluorescence, artefact control for SMM compound annotation, primary screen (AID 1147).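 Also: signal reflects streptavidin binding to arrayed compounds as a control protein.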 As to conditions: higher = more signal.
Assay [16] in a line: probe aInhba binding on compound microarray – biochemical, small-molecule microarray, 635/667 nm fluorescence, primary screen (AID 1148).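 Also: score merges 667nm spot fluorescence with signal-to-noise for antibody binding to printed compounds.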 The following applies: higher = more signal.
In assay [17] the target is Torsin-1A (Homo sapiens) (UniProt O14656). As to the kind of experiment: TOR1A wild-type binding on microarray – cell lysate, small-molecule microarray, lysate, 635/667 nm, primary screen (AID 1149). As to conditions: COS7 hTOR1A-WT lysate, 635 nm fluorescence, higher = more signal.
Assay [18] shares this target. As to the kind of experiment: torsin A mutant lysate binding on microarrays – cell lysate, small-molecule microarray, COS7 lysate, 635/667 nm fluorescence, primary screen (AID 1150).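 Also: score pools 667 nm emission and signal to noise measuring lysate protein binding.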 The following applies: COS7 hTOR1A mutant lysate, 635 nm fluorescence, higher = more signal.
In assay [19] the test system is Sonic hedgehog protein (Shh). As to the kind of experiment: Sonic hedgehog microarray binding compounds – biochemical, small-molecule microarray, 635/667 nm fluorescence, primary screen (AID 1151).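 Also: Shh protein binding to compounds spotted on small-molecule microarray slides; score combines spot fluorescence intensity with signal-to-noise across triplicate slides.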 As to conditions: 635 nm fluorescence, higher = more signal.

Active and inactive are the calls of the source. Unless noted, no rule for the calls is given here.

Chain of Follistatin (Homo sapiens) (P19883 whole entry, looked up): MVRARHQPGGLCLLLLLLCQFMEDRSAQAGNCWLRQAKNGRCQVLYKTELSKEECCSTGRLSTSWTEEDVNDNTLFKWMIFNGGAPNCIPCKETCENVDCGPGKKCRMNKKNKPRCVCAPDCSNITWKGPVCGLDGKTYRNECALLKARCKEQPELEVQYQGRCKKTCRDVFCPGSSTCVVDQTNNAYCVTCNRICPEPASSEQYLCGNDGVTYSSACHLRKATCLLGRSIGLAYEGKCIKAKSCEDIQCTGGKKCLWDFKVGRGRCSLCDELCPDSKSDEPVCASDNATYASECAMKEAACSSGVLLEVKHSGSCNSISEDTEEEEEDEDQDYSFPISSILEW
Chain of Fibroblast growth factor 2 (Homo sapiens) (P09038 whole entry, looked up): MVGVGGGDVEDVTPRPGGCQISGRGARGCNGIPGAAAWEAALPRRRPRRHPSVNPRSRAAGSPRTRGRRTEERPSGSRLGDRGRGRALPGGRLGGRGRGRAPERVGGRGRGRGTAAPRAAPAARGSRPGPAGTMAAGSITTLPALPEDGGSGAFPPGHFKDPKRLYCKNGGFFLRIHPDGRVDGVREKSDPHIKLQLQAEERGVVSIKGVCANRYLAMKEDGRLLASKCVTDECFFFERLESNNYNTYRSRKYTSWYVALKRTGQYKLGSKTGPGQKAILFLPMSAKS
Chain of Torsin-1A (Homo sapiens) (O14656 whole entry, looked up): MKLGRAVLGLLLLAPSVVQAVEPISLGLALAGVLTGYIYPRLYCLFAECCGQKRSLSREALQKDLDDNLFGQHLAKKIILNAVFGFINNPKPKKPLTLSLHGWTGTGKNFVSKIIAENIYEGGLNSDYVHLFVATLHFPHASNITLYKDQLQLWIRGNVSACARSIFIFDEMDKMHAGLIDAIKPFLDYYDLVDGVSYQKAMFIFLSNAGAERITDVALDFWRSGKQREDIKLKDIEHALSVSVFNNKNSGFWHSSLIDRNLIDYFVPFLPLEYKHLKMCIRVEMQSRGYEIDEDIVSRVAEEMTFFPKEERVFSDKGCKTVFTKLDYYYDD
Chain of Luciferin 4-monooxygenase (Photinus pyralis) (P08659 whole entry, looked up): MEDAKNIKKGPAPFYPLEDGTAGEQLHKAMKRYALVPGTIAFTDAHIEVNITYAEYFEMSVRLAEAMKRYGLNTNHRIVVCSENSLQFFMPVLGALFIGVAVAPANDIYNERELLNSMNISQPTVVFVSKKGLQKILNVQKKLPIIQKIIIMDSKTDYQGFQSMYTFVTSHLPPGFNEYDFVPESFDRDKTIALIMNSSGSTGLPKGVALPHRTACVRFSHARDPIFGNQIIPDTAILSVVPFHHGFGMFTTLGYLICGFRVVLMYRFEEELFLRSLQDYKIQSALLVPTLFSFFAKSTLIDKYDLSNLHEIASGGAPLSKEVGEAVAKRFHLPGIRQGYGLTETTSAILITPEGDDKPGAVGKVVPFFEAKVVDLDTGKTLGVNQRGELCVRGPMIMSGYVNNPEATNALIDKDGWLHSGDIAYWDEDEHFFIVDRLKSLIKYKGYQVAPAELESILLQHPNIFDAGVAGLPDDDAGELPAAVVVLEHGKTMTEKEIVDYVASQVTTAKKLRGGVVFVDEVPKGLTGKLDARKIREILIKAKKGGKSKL
Chain of Streptavidin (Streptomyces avidinii) (P22629 whole entry, looked up): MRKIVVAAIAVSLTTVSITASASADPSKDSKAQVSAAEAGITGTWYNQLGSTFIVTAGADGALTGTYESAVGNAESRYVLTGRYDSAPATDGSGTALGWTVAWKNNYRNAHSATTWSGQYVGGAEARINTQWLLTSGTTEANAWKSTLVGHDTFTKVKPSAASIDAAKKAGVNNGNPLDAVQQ
Chain of Focal adhesion kinase 1 (Homo sapiens) (Q05397 whole entry, looked up): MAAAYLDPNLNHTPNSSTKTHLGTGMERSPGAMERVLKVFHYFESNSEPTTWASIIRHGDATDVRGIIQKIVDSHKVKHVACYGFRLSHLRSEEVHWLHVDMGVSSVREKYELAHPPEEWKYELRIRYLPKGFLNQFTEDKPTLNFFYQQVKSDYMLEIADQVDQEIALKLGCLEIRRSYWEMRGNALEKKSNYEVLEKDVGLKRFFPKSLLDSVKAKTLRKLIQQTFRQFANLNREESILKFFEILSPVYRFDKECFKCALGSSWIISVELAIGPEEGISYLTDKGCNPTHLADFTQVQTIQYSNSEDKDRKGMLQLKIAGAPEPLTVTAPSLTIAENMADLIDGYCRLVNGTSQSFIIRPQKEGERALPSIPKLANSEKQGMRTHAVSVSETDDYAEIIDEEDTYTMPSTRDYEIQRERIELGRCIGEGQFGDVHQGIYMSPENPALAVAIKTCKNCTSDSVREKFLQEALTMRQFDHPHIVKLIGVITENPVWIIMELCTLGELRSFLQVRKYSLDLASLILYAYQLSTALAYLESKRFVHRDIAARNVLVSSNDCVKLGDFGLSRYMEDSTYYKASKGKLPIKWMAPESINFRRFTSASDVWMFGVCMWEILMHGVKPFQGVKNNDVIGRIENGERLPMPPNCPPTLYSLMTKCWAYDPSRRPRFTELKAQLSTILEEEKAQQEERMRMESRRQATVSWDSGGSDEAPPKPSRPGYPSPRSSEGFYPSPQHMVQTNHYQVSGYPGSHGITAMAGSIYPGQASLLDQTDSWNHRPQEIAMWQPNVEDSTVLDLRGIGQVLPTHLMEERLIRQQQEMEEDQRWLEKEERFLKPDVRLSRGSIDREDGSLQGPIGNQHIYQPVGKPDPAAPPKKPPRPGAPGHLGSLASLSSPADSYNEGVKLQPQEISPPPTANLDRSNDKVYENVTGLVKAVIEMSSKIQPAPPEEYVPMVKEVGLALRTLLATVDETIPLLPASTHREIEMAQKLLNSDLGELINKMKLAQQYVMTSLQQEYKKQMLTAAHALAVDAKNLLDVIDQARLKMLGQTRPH

In the case of `COc1ccc(-c2cc3c(c(CCc4ccccc4)n2)[Si](C(C)C)(C(C)C)O[C@H]3c2ccccc2)cn1`, the composite z-score in assay [1] was -0.0334; in assay [2], -0.547; in assay [3], 0.16; in assay [4] it was 0.285; in [5] it was 0.432; in assay [6] it was 0.0958. For the same molecule, the composite z-score is 0.169 in the assay with Lefty1; 0.0926 in [8]; -0.143 in assay [10]; 0.547 in [15]; -0.0762 in [16]; -0.719 in the assay with Torsin-1A (Homo sapiens) [17]. Also, the composite z-score was -0.534 with Torsin-1A (Homo sapiens) [18] and 0.431 in assay [19]. For the same molecule, the z-score is 0.412 in assay [7]; -0.315 (inactive) in assay [9]; -0.248 (inactive) in assay [11]; -0.113 (inactive) in assay [12]; 4.67 (inactive) in [13]; -0.0122 (inactive) in assay [14].
In the case of `COc1ccc(C(=O)Nc2cccc(CN3C(=O)[C@]4(O[C@H](CC(=O)N(CCO)Cc5ccccc5)[C@@H]([Si](C)(C)c5ccc(OC)cc5)[C@@H]4C)c4ccccc43)c2)cc1`, the composite z-score in assay [1] amounted to 0.699; in assay [2], 1.07; in [3] it was 0.116; in [4], 0.334; in assay [5], 0.959; in [6], 1.15. Besides, the composite z-score is 0.565 with Lefty1; 0.596 in assay [8]; 0.997 in [10]; 0.127 in assay [15]; -0.0131 in assay [16]; 0.0401 with Torsin-1A (Homo sapiens) [17]. Besides, the results for the composite z-score (in the assay with Torsin-1A (Homo sapiens) [18]; in assay [19]) were 0.395 and 1.48, respectively. Further, the z-score was -0.0253 in assay [7]; -0.881 (inactive) in assay [9]; -4.13 (inactive) in assay [11]; 0.172 (inactive) in assay [12]; 1.72 (inactive) in assay [13]; -1.33 (inactive) in [14].
Regarding `C=C1C(=O)C=C2CN(C(=O)c3ccccc3)[C@@](Cc3ccc(F)cc3)(C(=O)OC)[C@@H]12`, the composite z-score in assay [1] is 1; in [2], 1.18; in assay [3], 0.69; in [4], 1.03; in assay [5], 1.25; in assay [6] it was -0.234. Besides, the composite z-score was -0.384 in the assay with Lefty1; 0.872 in assay [8]; 0.272 in assay [10]; 1.87 in assay [15]; 0.49 in [16]; 0.172 in the assay with Torsin-1A (Homo sapiens) [17]. The composite z-score with Torsin-1A (Homo sapiens) [18] is 0.73; in assay [19], -0.0536. Further, the z-score in assay [7] was -3.17; in assay [9] it was -25.6 (active); in assay [11], -5.23 (inactive); in [12], 1.1 (inactive); in [13] it was -0.375 (inactive); in [14], -2.15 (inactive).
Take `C[C@@]1([C@@H](NS(=O)(=O)c2cccc3cccnc23)c2ccc(-c3ccccc3)cc2)C[C@H]1C1CCCCC1`: the composite z-score in assay [1] was 0.431; in assay [2], 1.18; in [3], 1.14; in assay [4], -0.744; in assay [5] it was 0.247; in [6] it was -0.506. Besides, the composite z-score in the assay with Lefty1 is -0.959; in [8], 0.655; in assay [10], 0.17; in assay [15], 1.15; in assay [16], 0.417; in the assay with Torsin-1A (Homo sapiens) [17], -0.293. Moreover, the composite z-score with Torsin-1A (Homo sapiens) [18] was 0.0327; in [19], -0.517. Moreover, the z-score in assay [7] is 0.00915; in [9], 1.29 (inactive); in [11], -2.15 (inactive); in [12] it was 0.33 (inactive); in assay [13], 0.583 (inactive); in assay [14] it was -0.152 (inactive).
`COC(=O)[C@@]1(Cc2ccc(F)cc2)[C@H]2c3cc(C(=O)N4CCCC4)n(C[C@H](O)CO)c3C[C@H]2CN1C(=O)c1ccccc1`: the composite z-score was 1.09 in assay [1]; 1.09 in [2]; -0.0554 in assay [3]; 1.01 in assay [4]; -0.266 in assay [5]; -0.157 in [6]. Besides, the composite z-score in the assay with Lefty1 was -0.472; in [8] it was 0.883; in [10], 0.943; in [15] it was 1.12; in assay [16] it was 0.674; with Torsin-1A (Homo sapiens) [17], 0.0277. Also, the composite z-score is 0.332 with Torsin-1A (Homo sapiens) [18] and -0.545 in [19]. Moreover, the z-score was 0.226 in assay [7]; 2.19 (inactive) in assay [9]; 0.0849 (inactive) in assay [11]; 0.339 (inactive) in assay [12]; 0.0075 (inactive) in [13]; -0.101 (inactive) in assay [14].
Turning to `CCCCN1CC=CC23O[C@@H]4/C=C\CCCOC(=O)C4[C@H]2C(=O)N(CCCCCCO)[C@@H]3C1=O` (stereo not given in full), the composite z-score in [1] was 0.193; in assay [2] it was -0.0399; in assay [3], 0.0326; in [4], -1.21; in assay [5] it was -1.02; in assay [6] it was -0.621. The composite z-score in the assay on Lefty1 is -0.331; in [8], -0.13; in assay [10], -0.525; in [15], -0.654; in assay [16] it was -0.154; with Torsin-1A (Homo sapiens) [17], -1.63. In addition, the values for the composite z-score (with Torsin-1A (Homo sapiens) [18]; in [19]) were -1.49 and 0.145, respectively. The z-score in [7] is 1.56; in assay [9], -0.0067 (inactive); in [11] it was 0.121 (inactive); in assay [12], -1.2 (inactive); in assay [13] it was 0.475 (inactive); in [14], -0.34 (inactive).
Turning to `O=C1O[C@H](c2ccccc2)[C@H](c2ccccc2)N2[C@H]1[C@@H](C(=O)O)[C@]1(C(=O)Nc3ccccc31)[C@H]2c1ccc(OCCO)cc1`, the composite z-score was 1.26 in assay [1]; 0.823 in assay [2]; -0.0003 in assay [3]; 0.438 in [4]; 0.496 in assay [5]; 0.293 in [6]. The composite z-score was -0.193 in the assay on Lefty1; 0.677 in assay [8]; -0.0515 in [10]; 1.08 in assay [15]; -0.0468 in assay [16]; 0.658 with Torsin-1A (Homo sapiens) [17]. The composite z-score was -0.283 in the assay with Torsin-1A (Homo sapiens) [18] and 0.98 in assay [19]. For the same molecule, the z-score in [7] is 0.209; in assay [9] it was -1.01 (inactive); in assay [11], 0.234 (inactive); in [12], -0.369 (inactive); in assay [13], 0.739 (inactive); in [14], 0.727 (inactive).

The record behind these values is PubChem BioAssay.
